Screening results as filed in PubChem.
In the library only some 0.59% were active in any assay of this set; here they are far more common.
Smad3 FoxH1 inh: inhibitors of human Smad3 transcription factor binding; 88,000 compounds, 0.29% hits; P84022; AID 630; TR-FRET Smad3/Dy647-FoxH1 peptide binding, europium anti-His; inhibition, % at 25 µM;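 active = compounds that reduce the energy-transfer binding signal between the protein and its labelled peptide by more than half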;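 also: 0% = Smad3 plus labelled peptide maximal FRET and 100% = peptide-only background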
E coli RNAP: Escherichia coli RNA polymerase inhibition; inhibition, %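 (tested at 10 µM)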; 62,000 compounds, 0.2% hits; AID 559; P0A8V2; E. coli RNA polymerase, fluorescence transcription assay; in the data active = inhibition above about 20%;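 also: 0% = enzyme without compound and 100% = no enzyme blank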
FXIa inh mix: factor XIa (human) inhibition, mixture screen; purified FXIa, fluorogenic substrate, pooled mixtures; inhibition, % at 5 µM; 62,000 compounds, 0.19% hits; AID 680;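 also: each value is inhibition by a whole ten-compound pool holding the compound; 0% = enzyme with no mixture and 100% = wells lacking enzyme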
FXIIa inh mix: factor XIIa (human) inhibition, mixture screen | AID 684 | purified FXIIa, fluorogenic substrate, pooled mixtures | 62,000 compounds, 0.2% hits | inhibition, % at 5 µM | P00748;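 also: 0% = enzyme without compound and 100% = no enzyme blank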
The depositor's hits bear a star; / = no result given; [ ] = dose if it differs, or a comment. Rule as the data show it, unless noted: active = inhibition above about 20% (passing the limit was not always enough); inactive = the rest.

SMILES	Smad3 FoxH1 inh	E coli RNAP	FXIa inh mix	FXIIa inh mix
c1ccc2c[n+](CCCC[n+]3ccc4ccccc4c3)ccc2c1	50.6*	/	/	/
O=C(NC1CCS(=O)(=O)C1)c1c(NC(=O)C2COc3ccccc3O2)sc2c1CCCC2 (stereo not given)	-84.8	31.8*	8.6	11.5
CCn1c(COc2ccc(C)cc2)nnc1SCC(=O)C(C)(C)C	-10.3	4.6	-0.2	0.1
O=C(CCCNS(=O)(=O)c1cccc2nsnc12)NC1CCCCC1	1.8	25.9*	5.8	-22.3
Cc1ccc(NC(=O)Cc2nn(C)c(=O)c3ccccc23)cc1F	3.7	8.5	13.7	20.4*
CC(C)[C@@H]1O[C@H](/C=C/c2ccccc2)OCC1(C)C	3.7	/	/	/
O=S(=O)(O)c1cc(S(=O)(=O)O)c2c(N=Nc3cccc4ccccc34)c(O)ccc2c1	85.0*	/	/	/
O=P(O)(O)O[C@@H]1O[C@H](CO)[C@@H](O)[C@H](O)[C@H]1O	4.9	/	/	/
CCN1CNC(=S)N(c2cccc(C)c2C)C1	96.2*	/	/	/
